Results published in the supplement of paper PMC8728848.
Only a selection was taken, and the strongest signals are over-represented in it overall.

What was measured:
Experiment in all cases: glycan array binding signal (z-score within array); higher = stronger binding
Details in all cases: glycan notation: IUPAC condensed, linker removed
GalNAc(b1-6)GalNAc = target: GalNAc(b1-6)GalNAc
In short: (§1)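 Arrays were curated from the Consortium for Functional Glycomics database, 3228 in total, and kept only where the protein sequence was available. Binding is expressed as a within-array Z-score. This score was averaged across arrays of the same protein sequence at different concentrations or buffers and across linkers, and negative values can be read as non-binding.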

GlcA(b1-6)Gal = target: GlcA(b1-6)Gal
In short: as §1

[1] = target: GlcNAc(a1-4)Gal(b1-4)GlcNAc(b1-3)Gal(b1-4)[Fuc(a1-3)]GlcNAc(b1-3)Gal(b1-4)[Fuc(a1-3)]GlcNAc
In short: as §1

[2] = target: GlcNAc(b1-2)[GlcNAc(b1-4)]Man(a1-3)[GlcNAc(b1-2)Man(a1-6)]Man(b1-4)GlcNAc(b1-4)GlcNAc
In short: as §1

[3] = target: GlcNAc(b1-2)[GlcNAc(b1-6)]Man(a1-6)[GlcNAc(b1-2)Man(a1-3)]Man(b1-4)GlcNAc(b1-4)[Fuc(a1-6)]GlcNAc
In short: as §1

GlcNAc(b1-3)Fuc = target: GlcNAc(b1-3)Fuc
In short: as §1

GlcNAc(b1-3)Gal(b1-4)Glc = target: GlcNAc(b1-3)Gal(b1-4)Glc
In short: as §1

[4] = target: GlcNAc(b1-3)Gal(b1-4)GlcNAc(b1-2)Man(a1-3)[GlcNAc(b1-3)Gal(b1-4)GlcNAc(b1-2)Man(a1-6)]Man(b1-4)GlcNAc(b1-4)[Fuc(a1-6)]GlcNAc
In short: as §1

[5] = target: GlcNAc(b1-3)Gal(b1-4)GlcNAc(b1-3)Gal(b1-4)GlcNAc(b1-2)Man(a1-3)[GlcNAc(b1-3)Gal(b1-4)GlcNAc(b1-3)Gal(b1-4)GlcNAc(b1-2)Man(a1-6)]Man(b1-4)GlcNAc(b1-4)[Fuc(a1-6)]GlcNAc
In short: as §1

[6] = target: GlcNAc(b1-3)Gal(b1-4)GlcNAc(b1-3)Gal(b1-4)GlcNAc(b1-3)Gal(b1-4)GlcNAc(b1-2)Man(a1-3)[GlcNAc(b1-3)Gal(b1-4)GlcNAc(b1-3)Gal(b1-4)GlcNAc(b1-3)Gal(b1-4)GlcNAc(b1-2)Man(a1-6)]Man(b1-4)GlcNAc(b1-4)[Fuc(a1-6)]GlcNAc
In short: as §1

[7] = target: GlcNAc(b1-3)Gal(b1-4)GlcNAc(b1-3)Gal(b1-4)GlcNAc(b1-3)Gal(b1-4)GlcNAc(b1-2)[GlcNAc(b1-3)Gal(b1-4)GlcNAc(b1-3)Gal(b1-4)GlcNAc(b1-3)Gal(b1-4)GlcNAc(b1-6)]Man(a1-6)[GlcNAc(b1-3)Gal(b1-4)GlcNAc(b1-3)Gal(b1-4)GlcNAc(b1-3)Gal(b1-4)GlcNAc(b1-2)Man(a1-3)]Man(b1-4)GlcNAc(b1-4)[Fuc(a1-6)]GlcNAc
In short: as §1

[8] = target: GlcNAc(b1-3)Gal(b1-4)GlcNAc(b1-6)[Gal(b1-3)]GalNAc
In short: as §1

[9] = target: GlcNAc(b1-4)GlcNAc(b1-4)GlcNAc(b1-4)GlcNAc(b1-4)GlcNAc(b1-4)GlcNAc
In short: as §1

[10] = target: GlcNAc(b1-4)[GlcNAc(b1-6)]GalNAc
In short: as §1

[11] = target: Man(a1-2)Man(a1-2)Man(a1-6)[Man(a1-3)]Man
In short: as §1

[12] = target: Man(a1-3)[Man(a1-6)]Man(b1-4)GlcNAc(b1-4)[Fuc(a1-6)]GlcNAc
In short: as §1

Man(a1-6)Man = target: Man(a1-6)Man
In short: as §1

[13] = target: Neu5Ac(a2-3)Gal(b1-3)GlcNAc(b1-3)Gal(b1-3)GlcNAc
In short: as §1

Neu5Ac(a2-3)GalNAc = target: Neu5Ac(a2-3)GalNAc
In short: as §1

[14] = target: Neu5Ac(a2-6)Gal(b1-4)GlcNAc(b1-2)Man(a1-3)Man(b1-4)GlcNAc(b1-4)GlcNAc
In short: as §1

[15] = target: Neu5Ac(a2-6)Gal(b1-4)GlcNAc(b1-2)Man(a1-3)[Man(a1-6)]Man(b1-4)GlcNAc(b1-4)GlcNAc
In short: as §1

[16] = target: Neu5Ac(a2-6)Gal(b1-4)GlcNAc(b1-2)Man(a1-3)[Neu5Ac(a2-6)Gal(b1-4)GlcNAc(b1-2)Man(a1-6)]Man(b1-4)GlcNAc(b1-4)[Fuc(a1-6)]GlcNAc
In short: as §1

[17] = target: Neu5Ac(a2-6)Gal(b1-4)GlcNAc(b1-3)Gal(b1-4)GlcNAc(b1-6)[Gal(b1-3)]GalNAc
In short: as §1

B1: HML-Native (Hypnea musciformis), P84871 (protein)
chain: QKFCTLDIAPVCCQIVIGGGMYTAGNACMCEGFVSGVGRCENPKECPCTREAQIPSCCSSRWGLVSVTGKCACDCLGGTVAFPEPCPSPY
glycan array binding signal (z-score) (GalNAc(b1-6)GalNAc): -0.284
glycan array binding signal (z-score) (GlcA(b1-6)Gal): -0.241
glycan array binding signal (z-score) [1]: 0.641
glycan array binding signal (z-score) [2]: -0.307
glycan array binding signal (z-score) [3]: 4.99
glycan array binding signal (z-score) (GlcNAc(b1-3)Fuc): -0.11
glycan array binding signal (z-score) (GlcNAc(b1-3)Gal(b1-4)Glc): -0.205
glycan array binding signal (z-score) [4]: 5.62
glycan array binding signal (z-score) [5]: 5.5
glycan array binding signal (z-score) [6]: 5.16
glycan array binding signal (z-score) [7]: 1.38
glycan array binding signal (z-score) [8]: -0.272
glycan array binding signal (z-score) [9]: -0.197
glycan array binding signal (z-score) [10]: -0.239
glycan array binding signal (z-score) [11]: -0.005
glycan array binding signal (z-score) [12]: 5.72
glycan array binding signal (z-score) (Man(a1-6)Man): -0.3
glycan array binding signal (z-score) [13]: -0.295
glycan array binding signal (z-score) (Neu5Ac(a2-3)GalNAc): -0.258
glycan array binding signal (z-score) [14]: -0.157
glycan array binding signal (z-score) [15]: -0.166
glycan array binding signal (z-score) [16]: 5.65
glycan array binding signal (z-score) [17]: -0.205
